From PubChem BioAssay (NCATS)
Records with an inconclusive call do not appear. Activity calls are given as the source filed them. Calls come from the whole dose curve; as a rule, active = well fitted curve in the direction sought with a large enough effect; inconclusive = small, poorly fitted or top-dose-only effect, or another doubt; inactive = no such curve, though single readings can be large; an effect the other way counts as inactive or inconclusive.

What was measured:
[1] = target: Cellular tumor antigen p53 (Homo sapiens) (UniProt P04637); assay: Primary qHTS for small molecule compounds that upregulate eGFP-tagged delta133p53alpha (in N-terminal) cells. (AID 2060322); details: NCI-H358 eGFP-delta133p53alpha fluorescence, 24 h; activation: hits give high values;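 note: cells pre-induced with doxycycline then dosed without doxycycline; series mostly up to about 56 µM; 0% = DMSO vehicle and 100% = reference activator; nearly all actives have a fitted effect of over 75% in size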
Method in brief: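 NCI-H358 cells pre-induced 24 h with 10 ng/ml doxycycline for eGFP-delta133p53alpha, plated dox-free and exposed 24 h at 37C to titrated compounds. Fixed, Hoechst-stained; gated GFP peak intensity by laser scanning cytometry, normalized to DMSO (0%) and 57.5 uM 5-azacytidine (100%).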

[2] = target: Aldehyde dehydrogenase, mitochondrial (Homo sapiens) (UniProt P05091); assay: qHTS for Inhibitors of the Aldehyde Dehydrogenase Family (ALDH2) Primary screen (AID 2061308);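 note: plate controls were vehicle for no effect and reference inhibitor for full effect; nearly all actives have a fitted effect of over 55% in size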
[3] = target: Retinaldehyde dehydrogenase 3 (Homo sapiens) (UniProt P47895); assay: qHTS for Inhibitors of the Aldehyde Dehydrogenase Family (ALDH1A3) Primary screen (AID 2061315);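 note: plate controls were DMSO vehicle for no effect and reference inhibitor for full effect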

Chain of Cellular tumor antigen p53 (Homo sapiens) (P04637 whole entry, looked up): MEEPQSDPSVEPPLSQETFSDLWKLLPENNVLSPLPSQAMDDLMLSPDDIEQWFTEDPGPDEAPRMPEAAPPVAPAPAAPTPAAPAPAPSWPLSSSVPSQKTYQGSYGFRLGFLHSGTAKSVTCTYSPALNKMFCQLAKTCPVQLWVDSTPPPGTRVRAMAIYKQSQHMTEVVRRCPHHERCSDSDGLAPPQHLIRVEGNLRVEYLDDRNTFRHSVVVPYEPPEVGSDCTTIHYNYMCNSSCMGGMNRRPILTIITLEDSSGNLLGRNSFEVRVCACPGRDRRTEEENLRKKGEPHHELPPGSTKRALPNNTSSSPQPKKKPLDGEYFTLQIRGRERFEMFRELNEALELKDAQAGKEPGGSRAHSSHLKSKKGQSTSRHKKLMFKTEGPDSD

CC(C)C[C@H](NC(=O)[C@@H]1O[C@H]1C(=O)O)C(=O)NCCCCN=C(N)N
inactive: activation [1] -8.33% | Potency [2] | Potency [3]

CC(C)(C)NS(=O)(=O)c1cncc(-c2cc(F)c3nc(N)nn3c2)c1
inactive: activation [1] 5.36% | Potency [2] | Potency [3]

O=C(O)Cc1cn(C2OCC(O)C(O)C2O[C@@H]2O[C@H](CO)[C@@H](O)[C@H](O)[C@H]2O)c2ccccc12 (some centres not stated)
inactive: activation [1] 3.82% | Potency [2] | Potency [3]

CC1=C(CO)C2(C)CCCC(C)(C)C2C(O)C1O (configuration not stated)
inactive: activation [1] 11.6% | Potency [2] | Potency [3]

CC(=O)O[C@@H]1[C@@H](OC(C)=O)[C@H](C)O[C@@H](O[C@H]2[C@@H]3C=CO[C@@H](O[C@@H]4O[C@H](CO)[C@@H](O)[C@H](O)[C@H]4O)[C@@H]3[C@@]3(CO)O[C@@H]23)[C@@H]1OC(=O)/C=C/c1ccccc1
inactive: activation [1] -1.53% | Potency [2] | Potency [3]

CC12CCC(C(OC3OC(COC4OCC(O)(CO)C4O)C(O)C(O)C3O)C1)C(C)(C)O2 (configuration not stated)
inactive: activation [1] -13.4% | Potency [2] | Potency [3]

C=C1CCC2C(C)(C)C(O)CCC2(C)C1CCC(C)CCO (configuration not stated)
inactive: activation [1] 6.25% | Potency [2] | Potency [3]

CC(O)(CC(=O)O)CC(=O)O[C@@H]1[C@@H](O)[C@H](OCCc2ccccc2)O[C@H](CO)[C@H]1O (some centres not stated)
inactive: activation [1] 3.82% | Potency [2] | Potency [3]

CC(=C/C(=O)O)/C=C/[C@]1(O)[C@@]2(C)CO[C@]1(C)C[C@H](O[C@@H]1O[C@H](CO)[C@@H](O)[C@H](O)[C@H]1O)C2
inactive: activation [1] -16.1% | Potency [2] | Potency [3]
